The record followed here is PubChem BioAssay (NCATS).

SMILES strings stand for the structures. Results filed as inconclusive are left out. Activity calls are given as the source filed them. Unless noted, calls come from the whole dose curve.

The target of assay [1] is Estrogen receptor (Homo sapiens) (UniProt P03372). Briefly: qHTS assay for small molecule agonists of estrogen receptor alpha signaling (AID 588514).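 Note: 0% = vehicle only and 100% = reference agonist; nearly all actives have a fitted effect of over 70% in size.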 The method in brief:
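Fluorescence from CCF4 cleavage reports ER-alpha-driven beta-lactamase expression in HEK 293 cells treated 18 hrs at 37 C. Data normalized to 17-beta-estradiol (20 nM) and DMSO, fitted to Hill equation.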
Background: Quantitative high-throughput screening tests each substance at several concentrations.

For assay [2], the target named is Glucocorticoid receptor (Homo sapiens) (UniProt P04150). The experiment in a line: qHTS assay for small molecule antagonists of glucocorticoid receptor signaling (AID 588533; active = well fitted inhibition curve with a large enough effect in the signal ratio, with a control signal flat, not every such curve was filed as active; the % refers to the signal ratio; note: % is set by controls: 0 for no effect and ±100 for the full control effect). The method in brief:
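Antagonist-mode qHTS: compound titrations added to GRE-bla HeLa cells, then dexamethasone 2 nM final; 18 h, 37 C. CCF4 FRET fluorescence normalized to dexamethasone and DMSO; IC50 from Hill fit.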

For assay [3], the target named is Peroxisome proliferator-activated receptor delta (Homo sapiens) (UniProt Q03181). The experiment in a line: qHTS assay for small molecule agonists of peroxisome proliferator-activated receptor delta signaling (AID 588534).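 Note: 0% = DMSO basal wells and 100% = positive control agonist at 10 µM.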 The method in brief:
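EC50 and efficacy values derive from Hill fits of a concentration series in a beta-lactamase reporter cell assay. Exposure is 18 hrs at 37 C, with CCF4 fluorescence as the readout.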

Assay [4] addresses Vitamin D3 receptor (Homo sapiens) (UniProt P11473). The experiment in a line: qHTS assay for small molecule antagonists of vitamin D receptor signaling (AID 588541).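 Note: receptor activated by calcitriol during compound treatment; series mostly up to about 77 µM; % is set by controls: 0 for no effect and ±100 for the full control effect.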 In short, it runs like this:
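VDR-UAS-bla HEK293T cells in 2% charcoal-stripped FBS were stimulated with 1-alpha,25-dihydroxyvitamin D3 (3 nM final) plus compound for 16 h at 37 C. The beta-lactamase CCF4 readout was normalized to 50 nM agonist and DMSO, and Hill fits gave IC50.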

Assay [5] deals with Thyroid hormone receptor beta (Homo sapiens) (UniProt P10828). Briefly: qHTS assay for small molecule agonists of thyroid hormone receptor beta signaling (AID 588545).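 Note: 0% = DMSO only and 100% = 10 nM T3.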 In short, it runs like this:
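Compounds were tested as agonists in TR-UAS-bla-GripTite HEK 293 cells. After 18 hrs at 37 C, CCF4 substrate was added and fluorescence read after 2 hrs at room temperature.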

The nature of assay [6]: qHTS assay for small molecule antagonists of retinoid X receptor alpha signaling (AID 588546; active = well fitted inhibition curve with a large enough effect in the signal ratio, with a control signal flat, not every such curve was filed as active; the % refers to the signal ratio;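 note: cells stimulated with 9-cis-retinoic acid as agonist; % is set by controls: 0 for no effect and ±100 for the full control effect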). The conditions noted are these: HEK293T RXRa-UAS-bla, beta-lactamase ratio, antagonist mode; measured here: W530 green channel, cytotoxicity proxy. In short, it runs like this:
(§1)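 Beta-lactamase reporter inhibition, read as CCF4 fluorescence ratio (ex 405, em 460/530 nm) after 2 h at RT. HEK293T UAS-bla cells, 2500/well, were stimulated with 9-cis-RA at 500 or 100 nM final alongside test compound for 18 h at 37 C.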

For assay [7], the target named is Retinoic acid receptor RXR-alpha (Homo sapiens) (UniProt P19793). Described as above. The conditions noted are these: HEK293T RXRa-UAS-bla, beta-lactamase ratio, antagonist mode. The method in brief:
as §1

The target of assay [8] is Thyroid hormone receptor beta (Homo sapiens) (UniProt P10828). The experiment in a line: qHTS assay for small molecule antagonists of thyroid hormone receptor beta signaling (AID 588547; active = well fitted inhibition curve with a large enough effect in the signal ratio, with a control signal flat, not every such curve was filed as active; the % refers to the signal ratio;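 note: cells stimulated with 0.4 nM T3 agonist during compound exposure; series mostly up to about 77 µM; % is set by controls: 0 for no effect and ±100 for the full control effect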). The conditions noted are these: TR-UAS-bla HEK293, beta-lactamase ratio, antagonist mode, 18 h. The method in brief:
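TR-UAS-bla GripTite HEK293 cells in 2% charcoal/dextran FBS medium; compounds 0.59 nM to 92 uM with T3 at 0.4nM final, 18 h at 37 C. Beta-lactamase read by CCF4 fluorescence (460/530 nm); Hill fits gave IC50 and efficacy.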

A short description of assay [9]: qHTS assay for small molecule activators of the p53 signaling pathway (AID 651743; active = well fitted activation curve with a large enough effect in the signal ratio, not every such curve was filed as active; the % refers to the signal ratio; note: series mostly up to about 92 µM; % of control where 0% means no effect). The conditions noted are these: HCT-116 p53RE-bla, beta-lactamase FRET ratio, 16 h; activation: stronger effect = higher value. The method in brief: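 Reporter: beta-lactamase driven by p53 response elements, stably integrated in HCT-116 cells. Cells seeded at 4,000/well, 5 h preincubation, compound (DMSO) 16 h at 37 C; B/G FRET substrate 2 h RT; fluorescence intensity read.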

A short description of assay [10]: qHTS assay for small molecule activators of the nuclear factor-kappa B (NF-kB) signaling pathway (AID 651749; active = well fitted activation curve with a large enough effect in the signal ratio; the % refers to the signal ratio; note: series mostly up to about 77 µM; % of control where 0% means no effect). As to conditions: NF-kB-bla ME-180 cells, beta-lactamase FRET ratio, 16 h; activation: stronger effect = higher value. In short, it runs like this: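 NF-kB-bla ME-180 cells, 2,000/well; 23 nL compound or DMSO pinned; 16 hr, 37C/5% CO2; beta-lactamase FRET read-out.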

Assay [11] is described as follows: qHTS assay for environmental chemicals that activate the Aryl hydrocarbon Receptor (AhR) signaling pathway (AID 651777; active = well fitted curve in the direction sought with a large enough effect; an effect the other way counts as inactive or inconclusive; note: % of control where 0% means no effect; nearly all actives have a fitted effect of over 15% in size). The conditions noted are these: 1A2-DRE human hepatoma cells, luciferase, 24 h; activation: stronger effect = higher value. In short, it runs like this: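 Luminescence read-out: One-Glo added for 30 min at RT after 24 hr compound treatment (37 C, 5% CO2) of human hepatoma cells expressing a DRE/CYP1A2 promoter–luciferase reporter; increased signal indicates AhR activation.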

Assay [12] addresses Peroxisome proliferator-activated receptor alpha (Homo sapiens) (UniProt Q07869). Briefly: qHTS assay for small molecule agonists of the peroxisome proliferator-activated receptor alpha (PPARalpha) signaling pathway (AID 651778; active = well fitted curve in the direction sought with a large enough effect; an effect the other way counts as inactive or inconclusive; note: % of control where 0% means no effect). The conditions noted are these: PathHunter PPARalpha complementation, chemiluminescence, 6 h; max response: stronger effect = higher value. The method in brief:
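Enzyme-fragment complementation assay in which ligand-bound PPARalpha translocates and forms an active enzyme that generates chemiluminescence. Cells were plated overnight, exposed to compound for 6 hr at 37 C, and then given detection reagent for 60 min at room temperature.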

Assay [13] can be described thus: qHTS assay for small molecule agonists of the antioxidant response element (ARE) signaling pathway measured by Nrf2-dependant transcriptional activity (AID 720636; active = well fitted curve in the direction sought with a large enough effect in the repeat runs; an effect the other way counts as inactive or inconclusive;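 note: HepG2 cells with an ARE-driven luciferase reporter; % of control where 0% means no effect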). In short, it runs like this: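 HepG2 ARE-luc reporter line, 1% dialyzed FBS; 6 hr attachment at 37 C, compound pinned in, 16 hr at 37 C/5% CO2; ONE-Glo, 30 min RT, luminescence read.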
Assay [14] is described as follows: qHTS assay for small molecule agonists of the antioxidant response element (ARE) signaling pathway measured by Nrf2-dependant transcriptional activity - cell viability counter screen (AID 720653; active = well fitted curve in the direction sought with a large enough effect in the repeat runs; an effect the other way counts as inactive or inconclusive; note: % is set by controls: 0 for no effect and ±100 for the full control effect). The conditions noted are these: ARE-bla HepG2 viability, CellTiter-Glo ATP luminescence, 16 h; max response: stronger effect = lower value. In short, it runs like this: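 ARE-bla HepG2 cells treated with compounds for 16 h at 37C; this counter screen measures viability as intracellular ATP by CellTiter-Glo luminescence after 30 min at room temperature.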

Assay [15] is described as follows: qHTS assay for cell viability of HEK293 cells (AID 743288; active = well fitted curve in the direction sought with a large enough effect; an effect the other way counts as inactive or inconclusive; note: % is set by controls: 0 for no effect and ±100 for the full control effect; nearly all actives have a fitted effect of over 50% in size). As to conditions: ATP luminescence (CellTiter-Glo), 18 h; max response: stronger effect = lower value. In short, it runs like this: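 After 18 h compound exposure at 37 C, parental HEK293 cells (2,000/well) are lysed with CellTiter-Glo and luminescence is read following 30 min at room temperature.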
Assay [16] can be described thus: qHTS assay for cell viability of the p53RE-bla HCT-116 cell line (AID 743292; active = well fitted curve in the direction sought with a large enough effect; an effect the other way counts as inactive or inconclusive; note: % is set by controls: 0 for no effect and ±100 for the full control effect; nearly all actives have a fitted effect of over 55% in size). In short, it runs like this:
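Luminescent ATP quantitation (CellTiter-Glo) served as the viability read-out; reagent was added after 16 h compound exposure at 37 C and read after 30 min at room temperature. Cells: p53RE-bla HCT-116, 4,000 per well.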

In assay [17] the target is Nuclear receptor subfamily 1 group I member 2 (Rattus norvegicus) (UniProt Q9R1A7). The experiment in a line: qHTS assay for small molecule activators of the rat pregnane X receptor (rPXR) signaling pathway (AID 651751; call rule not given here; note: 0% is about no effect). As to conditions: rPXR reporter cells, luciferase (One-Glo), 24 h.
Chain of Nuclear receptor subfamily 1 group I member 2 (Rattus norvegicus) (Q9R1A7 whole entry, looked up): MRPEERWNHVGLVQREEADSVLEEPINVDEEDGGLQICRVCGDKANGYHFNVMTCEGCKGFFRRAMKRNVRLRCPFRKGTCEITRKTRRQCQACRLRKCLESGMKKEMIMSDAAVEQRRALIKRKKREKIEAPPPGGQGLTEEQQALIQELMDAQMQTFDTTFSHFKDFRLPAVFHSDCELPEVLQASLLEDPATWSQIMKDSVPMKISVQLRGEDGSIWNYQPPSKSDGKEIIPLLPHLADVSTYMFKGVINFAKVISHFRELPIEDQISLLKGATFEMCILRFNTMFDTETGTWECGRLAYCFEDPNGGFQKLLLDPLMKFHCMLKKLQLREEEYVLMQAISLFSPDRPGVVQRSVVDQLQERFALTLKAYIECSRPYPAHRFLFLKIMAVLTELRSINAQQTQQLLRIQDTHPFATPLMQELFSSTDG
Assay [18] in a line: qHTS assay for small molecule antagonists of peroxisome proliferator-activated receptor delta signaling (AID 588535; active = well fitted inhibition curve with a large enough effect in the signal ratio, with a control signal flat, not every such curve was filed as active; the % refers to the signal ratio;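 for max response: cells co-treated with a PPAR-delta agonist as stimulator during compound exposure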). The conditions noted are these: HEK293T PPARd-UAS-bla, beta-lactamase FRET ratio, 18 h; 460 nm channel. The method in brief: (§2)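 Beta-lactamase reporter read-out (405 nm excitation, 460/530 nm emission) after CCF4 loading for 2 hrs at RT. HEK293T PPAR-delta-UAS-bla cells, 2% charcoal/dextran FBS, compounds for 18 hrs at 37 C. Hill fit gave IC50 and efficacy.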

Assay [19] deals with Peroxisome proliferator-activated receptor delta (Homo sapiens) (UniProt Q03181). Described as above. In short, it runs like this: as §2
Chain of Peroxisome proliferator-activated receptor delta (Homo sapiens) (Q03181 whole entry, looked up): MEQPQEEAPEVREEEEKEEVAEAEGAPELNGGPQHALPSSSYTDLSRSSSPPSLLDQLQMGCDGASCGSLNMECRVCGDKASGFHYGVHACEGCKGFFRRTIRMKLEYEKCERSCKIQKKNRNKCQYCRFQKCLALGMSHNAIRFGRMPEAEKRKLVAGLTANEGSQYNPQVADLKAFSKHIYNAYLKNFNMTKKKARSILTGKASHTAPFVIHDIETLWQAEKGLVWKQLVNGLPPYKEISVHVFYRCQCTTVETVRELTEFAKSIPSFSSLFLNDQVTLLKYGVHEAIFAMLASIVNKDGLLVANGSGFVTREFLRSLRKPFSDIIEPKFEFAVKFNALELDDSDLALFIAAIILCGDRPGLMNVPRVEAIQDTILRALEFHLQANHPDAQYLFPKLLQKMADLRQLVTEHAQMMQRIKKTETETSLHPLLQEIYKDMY
Assay [20] deals with Retinoic acid receptor RXR-alpha (Homo sapiens) (UniProt P19793). The experiment in a line: qHTS assay for small molecule agonists of retinoid X receptor alpha signaling (AID 588544).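 Note: 0% = DMSO basal wells and 100% = reference agonist.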
Chain of Retinoic acid receptor RXR-alpha (Homo sapiens) (P19793 whole entry, looked up): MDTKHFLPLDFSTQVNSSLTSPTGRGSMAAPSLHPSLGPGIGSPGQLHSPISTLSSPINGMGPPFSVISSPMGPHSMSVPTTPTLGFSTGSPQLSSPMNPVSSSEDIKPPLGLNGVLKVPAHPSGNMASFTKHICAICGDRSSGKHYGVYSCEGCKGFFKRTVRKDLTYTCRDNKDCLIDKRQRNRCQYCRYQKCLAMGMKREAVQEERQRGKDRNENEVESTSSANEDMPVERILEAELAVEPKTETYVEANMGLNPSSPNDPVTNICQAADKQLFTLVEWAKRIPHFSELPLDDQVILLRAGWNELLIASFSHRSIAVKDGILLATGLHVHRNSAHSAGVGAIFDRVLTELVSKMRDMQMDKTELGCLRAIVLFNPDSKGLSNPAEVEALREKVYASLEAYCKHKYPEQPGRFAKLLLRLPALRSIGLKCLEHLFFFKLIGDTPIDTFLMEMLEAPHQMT

Chain of Estrogen receptor (Homo sapiens) (P03372 whole entry, looked up): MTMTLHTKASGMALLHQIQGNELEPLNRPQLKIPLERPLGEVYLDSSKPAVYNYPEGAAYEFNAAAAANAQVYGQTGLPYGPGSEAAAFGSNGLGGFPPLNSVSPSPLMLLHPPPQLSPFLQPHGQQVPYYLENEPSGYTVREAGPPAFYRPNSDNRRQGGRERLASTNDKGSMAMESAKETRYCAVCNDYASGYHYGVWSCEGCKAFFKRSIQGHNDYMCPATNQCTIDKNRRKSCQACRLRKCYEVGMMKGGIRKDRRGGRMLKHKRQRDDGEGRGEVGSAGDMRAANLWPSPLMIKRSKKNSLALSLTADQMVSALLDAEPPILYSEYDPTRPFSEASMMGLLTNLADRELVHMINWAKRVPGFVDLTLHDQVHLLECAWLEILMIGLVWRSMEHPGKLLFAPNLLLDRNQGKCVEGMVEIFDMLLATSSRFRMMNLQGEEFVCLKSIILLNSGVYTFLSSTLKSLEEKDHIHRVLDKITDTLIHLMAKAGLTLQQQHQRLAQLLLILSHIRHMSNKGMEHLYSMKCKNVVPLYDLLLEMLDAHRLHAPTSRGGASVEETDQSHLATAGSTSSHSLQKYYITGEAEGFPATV
Chain of Thyroid hormone receptor beta (Homo sapiens) (P10828 whole entry, looked up): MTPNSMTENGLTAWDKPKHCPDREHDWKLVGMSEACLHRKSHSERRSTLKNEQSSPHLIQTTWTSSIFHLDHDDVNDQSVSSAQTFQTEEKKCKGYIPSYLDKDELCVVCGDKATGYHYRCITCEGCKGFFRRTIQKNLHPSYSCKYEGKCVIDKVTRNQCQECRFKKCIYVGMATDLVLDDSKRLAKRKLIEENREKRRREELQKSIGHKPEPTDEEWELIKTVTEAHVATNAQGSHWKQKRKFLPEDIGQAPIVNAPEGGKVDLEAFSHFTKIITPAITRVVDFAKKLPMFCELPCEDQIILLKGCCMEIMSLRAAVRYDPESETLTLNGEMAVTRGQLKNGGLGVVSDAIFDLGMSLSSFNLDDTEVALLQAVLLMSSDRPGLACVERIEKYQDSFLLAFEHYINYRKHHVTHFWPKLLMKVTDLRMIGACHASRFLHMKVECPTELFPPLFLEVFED
Chain of Vitamin D3 receptor (Homo sapiens) (P11473 whole entry, looked up): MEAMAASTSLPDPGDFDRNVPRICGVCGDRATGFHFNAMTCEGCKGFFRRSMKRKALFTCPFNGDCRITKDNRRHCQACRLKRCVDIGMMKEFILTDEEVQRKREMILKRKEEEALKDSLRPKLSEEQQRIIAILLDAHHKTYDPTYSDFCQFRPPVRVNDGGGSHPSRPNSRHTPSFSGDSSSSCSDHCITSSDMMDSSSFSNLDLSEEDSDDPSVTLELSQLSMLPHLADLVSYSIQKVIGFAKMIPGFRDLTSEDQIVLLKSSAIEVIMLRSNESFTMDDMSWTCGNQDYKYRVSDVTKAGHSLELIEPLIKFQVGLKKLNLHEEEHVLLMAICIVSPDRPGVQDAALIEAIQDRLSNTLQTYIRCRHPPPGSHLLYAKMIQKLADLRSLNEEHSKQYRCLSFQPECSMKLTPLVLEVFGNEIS
Chain of Glucocorticoid receptor (Homo sapiens) (P04150 whole entry, looked up): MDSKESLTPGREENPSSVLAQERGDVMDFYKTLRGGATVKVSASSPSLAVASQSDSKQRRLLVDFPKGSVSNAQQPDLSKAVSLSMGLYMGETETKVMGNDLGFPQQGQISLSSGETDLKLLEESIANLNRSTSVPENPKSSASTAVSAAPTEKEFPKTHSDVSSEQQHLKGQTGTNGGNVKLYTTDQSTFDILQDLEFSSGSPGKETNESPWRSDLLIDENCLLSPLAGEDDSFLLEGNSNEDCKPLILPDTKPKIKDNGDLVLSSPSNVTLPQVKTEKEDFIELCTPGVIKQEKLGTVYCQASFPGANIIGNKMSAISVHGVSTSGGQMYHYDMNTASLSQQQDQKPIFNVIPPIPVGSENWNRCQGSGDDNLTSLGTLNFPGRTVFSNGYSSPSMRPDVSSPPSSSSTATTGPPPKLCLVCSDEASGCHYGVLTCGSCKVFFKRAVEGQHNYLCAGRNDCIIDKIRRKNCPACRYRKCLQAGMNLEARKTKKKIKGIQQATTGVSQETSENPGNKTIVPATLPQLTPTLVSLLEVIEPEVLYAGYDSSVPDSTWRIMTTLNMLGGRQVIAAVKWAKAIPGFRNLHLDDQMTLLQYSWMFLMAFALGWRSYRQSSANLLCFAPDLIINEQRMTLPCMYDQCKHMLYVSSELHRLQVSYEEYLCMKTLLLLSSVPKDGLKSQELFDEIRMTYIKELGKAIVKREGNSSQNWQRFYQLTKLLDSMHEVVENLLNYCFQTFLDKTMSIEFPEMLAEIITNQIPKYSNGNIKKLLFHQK
Chain of Peroxisome proliferator-activated receptor alpha (Homo sapiens) (Q07869 whole entry, looked up, the tested form may be a part): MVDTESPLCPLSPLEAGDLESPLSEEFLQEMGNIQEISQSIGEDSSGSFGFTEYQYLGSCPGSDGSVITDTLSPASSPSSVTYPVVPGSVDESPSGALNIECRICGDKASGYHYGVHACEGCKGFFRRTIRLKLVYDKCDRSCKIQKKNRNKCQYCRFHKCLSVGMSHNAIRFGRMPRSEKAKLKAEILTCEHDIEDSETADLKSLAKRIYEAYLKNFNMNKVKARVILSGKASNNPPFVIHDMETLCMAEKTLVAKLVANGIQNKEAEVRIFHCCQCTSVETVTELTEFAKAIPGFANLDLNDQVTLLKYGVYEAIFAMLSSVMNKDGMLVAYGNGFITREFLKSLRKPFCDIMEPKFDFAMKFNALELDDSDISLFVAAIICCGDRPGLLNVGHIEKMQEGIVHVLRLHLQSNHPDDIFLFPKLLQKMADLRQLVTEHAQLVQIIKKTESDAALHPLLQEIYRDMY

As for `Clc1ccc(-c2cc(Cl)c(Cl)cc2Cl)cc1Cl`, the Potency entry in assay [1], in [2], in [4], in [5], in assay [13] and in assay [16] was “inactive” in each case. Moreover, the call in assay [3] was inactive. Further, the max response in assay [6] was -9.16%; in [7] it was 4.83% (inactive); in assay [12], 0.243% (inactive); in assay [14], 3.45% (inactive); in [15], -23.9% (inactive); in [17], -1.84% (inactive). The activity change % (negative = inhibition) in assay [8] is -25.9% (inactive). Moreover, the figures for the activation in assay [9], in [10] and in assay [11] were -5.87% (inactive), 5.08% (inactive) and 1.74% (inactive), respectively.
Take `CCC(C)(NC(=O)c1cc(Cl)c(C)c(Cl)c1)C(=O)CCl` (stereo unspecified): the Potency result in [1], in assay [2], in assay [19], in assay [5] and in assay [16] was “inactive” in each case. Moreover, the outcome in assay [3] was inactive. Besides, the max response was 31.6% in [18]; 0.829% (inactive) in [12]; 0.353% (inactive) in assay [14]; -19.8% (inactive) in assay [15]; 1.32% (inactive) in [17]. The activation in [9] was 14.9% (inactive); in assay [10] it was -0.168% (inactive); in assay [11] it was 1.89% (inactive).
Turning to `CC(C)C1(C)N=C(c2ncccc2C(=O)O)NC1=O` (stereo unspecified), the Potency result in assay [1], in [2], in assay [19], in assay [4], in assay [20] and in [5] was “inactive” in each case. For the same compound, the Potency entry in assay [13] and in assay [16] was “inactive” each time. In addition, the call in [3] was inactive. Besides, the max response in [18] was 7.61%; in assay [6] it was -22%; in [7] it was -0.742% (inactive); in [12], -1.4% (inactive); in assay [14], -6.07% (inactive); in [15] it was 8% (inactive). Besides, in [17], the max response was -3.34% (inactive). Moreover, in [8], the activity change % (negative = inhibition) was 2.89% (inactive). Besides, the activation is -4.94% (inactive) in assay [9] and -1.56% (inactive) in assay [11].
For the compound `CC1(C)C(C(=O)OC(C#N)c2cccc(Oc3ccccc3)c2)C1(C)C` (stereo unspecified), the Potency entry in [1], in [19], in [4], in [20], in assay [13] and in [16] was “inactive” throughout. Besides, the compound was called inactive in assay [3]. The max response in assay [18] was 27.8%; in assay [6], -18.6%; in assay [7] it was -14.5% (inactive); in [12], -0.276% (inactive); in assay [14], -19.4% (inactive); in assay [15], -11.3% (inactive). Besides, the activity change % (negative = inhibition) in assay [8] is 2.17% (inactive). The activation was -5.39% (inactive) in [9], 2.53% (inactive) in assay [10] and -0.509% (inactive) in assay [11].
In the case of `CCOc1nc(F)cc2nc(S(=O)(=O)Nc3c(Cl)cccc3Cl)nn12`, the Potency result in assay [1], in assay [19], in assay [4], in assay [20], in assay [5] and in assay [13] was “inactive” in each case. Moreover, in assay [16], the Potency result was “inactive”. Also, the compound was called inactive in assay [3]. For the same compound, the max response in assay [18] is 23.2%; in [6] it was 6.95%; in assay [7] it was -25.7% (inactive); in [12] it was -2.41% (inactive); in [14], -9.33% (inactive); in assay [15], -11.2% (inactive). Besides, in assay [17], the max response is 1.99% (inactive). Also, the activity change % (negative = inhibition) in assay [8] was -10.3% (inactive). Also, the activation in assay [9] was 1.78% (inactive); in [10], 0.211% (inactive); in assay [11], -0.921% (inactive).
